# Compounds with a hit are over-represented: about 4% of the library has one in this group of screens.
# EWS-Fli inh = inhibitors of EWS/Fli oncoprotein transcriptional activity. A673 NR0B1-luciferase reporter, viability-normalised. inhibition, % at 12.6 µM. hit rate 0.67% among 350,000. AID 651661;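 active = mean inhibition of at least 50% after viability correction, with every replicate also passing that limit; inconclusive = mean reaches 50% but only one of two replicates passes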;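 also: firefly luciferase signal divided by Alamar Blue viability fluorescence both relative to DMSO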
# esBAF inh = blocks esBAF chromatin remodeling in mouse ES cells | Bmi1-luciferase knock-in reporter, 24 h; 100% = twice the neutral-well signal | reporter increase, % at 12.5 µM | hit rate 2% among 350,000; in the data active = activation above about 40%; inconclusive = no clear call, values can overlap the other calls;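 also: 0% = median of the plate's neutral control wells and 100% = double that signal; a rise in the Bmi1 reporter signal indicates esBAF inhibition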
# TRPM1 prom inh = inhibitors of MITF-driven TRPM1 promoter in melanoma cells. SK-MEL-5 TRPM1 promoter luciferase, 24 h. inhibition, % at 12.5 µM. hit rate 0.83% among 330,000. AID 488899;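 active = mean inhibition across replicates of 60% or more, whatever share of single replicates reaches that level; inconclusive = some that reach 60%, reason not given; inactive = mean inhibition across replicates below 60%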
# PAX8 reporter = inhibitors of PAX8 transcriptional activity in RMG-I cells; RMG-I TPO-luciferase reporter, SteadyGlo, 24 h; inhibition, % at 12.6 µM; hit rate 1.2% among 360,000; AID 652154;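 active = mean replicate inhibition at least 60% with every replicate also reaching 60%; inconclusive = only one of the two criteria is met; inactive = mean below 60% and not all replicates reaching 60%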;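 also: luciferase light reporting Pax8 driven TPO promoter activity; plate controls were median of neutral control wells for no effect and mitoxantrone controls for full effect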
# MITF act = increases MITF-driven TRPM1 promoter luciferase signal; SK-MEL-5 TRPM1-promoter luciferase, 24 h; % of positive control, neutral wells = 0; activation, % at 12.5 µM; hit rate 0.75% among 300,000; AID 588334;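 active = mean activation of at least 80% with every replicate also reaching 80%; inconclusive = mean reaches 80% but some replicate falls short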;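 also: 0% = neutral control wells and 100% = parthenolide positive control wells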
# Wnt act = activators of Wnt/beta-catenin signaling; Wnt/beta-catenin reporter cell assay, activator, plate reader; activation, % at 9.35 µM; hit rate 1.2% among 300,000; AID 743398; in the data active = activation above about 30%, passing the limit was not always enough; inconclusive = no clear call, values can overlap the other calls;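 also: 0% = neutral control wells and 100% = positive control wells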
# * marks the source's active call; other numbers are inactive results; ? = inconclusive; . = not tested or not shown.
SMILES,EWS-Fli inh,esBAF inh,TRPM1 prom inh,PAX8 reporter,MITF act,Wnt act
CCOC(=O)C1(Cc2cccc(OC)c2)CCCN(S(=O)(=O)CC)C1 (centres undefined),-1.9,-7.0,6.9,-8.4,.,-0.4
CC(=O)c1ccc(OCc2cc(C(=O)N3CCOCC3)no2)cc1,.,61.2*,-60.0,-177.9,65.0,16.2
Cc1ccccc1-c1ccc([C@H]2[C@H](CO)N3C(=O)CN(C(=O)NC4CCCC4)C[C@@H]23)cc1,-0.1,.,.,-4.7,.,.
Nc1c(Br)cc2oc(-c3ccccc3)nc2c1Br,.,58.2*,-31.9,.,36.0,.
COc1ccc(C(=O)n2nc(C)cc2Nc2ccccc2)cc1,.,55.4*,-19.8,.,17.4,.
COC(=O)C1=CN(c2ccc3c(c2)OCO3)C(N)=C(C#N)C1c1ccc(-c2ccccc2)cc1 (centres undefined),66.9*,.,.,43.5,.,-8.0
Cc1coc2c1C(=O)C(=O)c1c-2ccc2c1CCCC2(C)C,-22.8,33.6,93.3*,.,-93.4,-0.9
CN(C(=O)c1ccco1)c1nc(-c2ccc(F)cc2)cs1,-108.8,26.9,-75.6,-185.5,80.5*,0.1
Oc1cccc(-c2nc3ccccc3s2)c1,.,-25.2,-15.7,.,16.0,22.3
C[C@@H]1CCCCO[C@@H](CN(C)S(=O)(=O)c2ccccc2)[C@H](C)CN([C@H](C)CO)C(=O)c2cc(NS(=O)(=O)c3ccc(Cl)cc3)ccc2O1,8.2,0.1,.,65.9*,.,.
Cc1ccc(S(=O)(=O)Nc2cccc3c2O[C@@H](CN(C)C(=O)NC2CCCCC2)[C@H](C)CN([C@H](C)CO)C3=O)cc1,-10.6,-3.8,.,-21.5,.,.
CCOC(=O)c1ccc(Nc2c(CC)c(C)nc3ncnn23)cc1,.,8.6,8.1,.,-7.0,.
CCOc1ccc(NC(=O)C[n+]2ccc(N(C)C)cc2)cc1,1.2,18.4,40.5,7.6,-40.4,-1.5
COc1ccccc1-c1cn(CC[C@H]2CC[C@H](NC(=O)C3CC3)[C@H](CO)O2)nn1,4.8,13.6,.,6.9,.,.
Oc1ccc2ccccc2c1CN1CCCC1,12.4,1.1,23.6,25.6,-23.7,-1.6
C=CCOc1ccc(/C(O)=C2/C(=O)C(=O)N(CCCn3ccnc3)C2c2cccs2)cc1 (centres undefined),.,43.6*,-57.6,.,64.4,-1.5
C[C@@H]1CCCCO[C@@H](CN(C)Cc2ccc(C(=O)O)cc2)[C@H](C)CN([C@H](C)CO)C(=O)c2cc(N(C)C)ccc2O1,2.6,6.5,.,-8.2,.,.
O=C(CNc1cccc2ccccc12)N/N=C/c1ccc([N+](=O)[O-])o1,36.4,.,75.2*,49.3,-72.9,-1.8
Cc1ccn2cc(-c3cccc(S(=O)(=O)N4CC(C)OC(C)C4)c3)nc2c1 (centres undefined),-0.9,8.0,0.1,24.2,0.2,0.0
COc1ccc(-c2cc(=O)c3c(C)cc(O)cc3o2)cc1,-66.5,.,-78.2,.,75.1,67.4*
CC(C)NC(=O)Nc1ccc2c(c1)C(=O)N([C@H](C)CO)C[C@@H](C)[C@H](CN(C)C(=O)Nc1ccc3c(c1)OCO3)OCCCC[C@@H](C)O2,-10.6,5.4,.,9.4,.,.
O=C(O)C/C(=C\c1cc(Br)cs1)c1nc2ccccc2o1,-0.3,82.8*,6.7,18.0,-2.4,1.6
Cc1ccc(C(=O)OCc2cc(=O)n3c(C)csc3n2)s1,-7.7,-1.1,-49.5,-16.3,53.5,2.8
Cc1cc(NC(=O)c2cc3cccc([N+](=O)[O-])c3[nH]2)ccc1F,-154.6,83.6*,-58.1,-96.6,53.3,41.0*
COc1ccc(-c2ccc(C(=O)C3CC3)cc2)cc1,-33.0,37.2,-108.8,-137.6,106.7*,26.8
COc1ccc(NC(=O)Nc2ccc3c(c2)CC(=O)N([C@@H](C)CO)C[C@@H](C)[C@H](CN(C)S(C)(=O)=O)O3)cc1,.,.,.,-0.4,.,.
O=C(Nc1ccc2nsnc2c1)NC1CCCCC1,.,60.1*,-68.1,.,69.8,.
CC=Cc1ccc2n(c1=O)C[C@@H]1[C@@H](CO)[C@H](C(=O)NCC(F)(F)F)[C@H]2N1C(=O)C1CCCC1 (mixture of isomers),.,.,.,-11.6,.,.
Cc1noc(C)c1S(=O)(=O)Nc1ccc2c(c1)CC(=O)N([C@H](C)CO)C[C@@H](C)[C@H](CN(C)C(=O)Nc1cccc3ccccc13)O2,4.3,4.7,.,.,.,.
